Screening data (PubChem)
Shown is part of a subset that was picked to be rich in hits.
ROCK2 blocker = ROCK2 (human) kinase inhibition; O75116; purified ROCK2, Kinase-Glo ATP depletion luminescence; inhibition, % at 6 µM; 0.35% of 60,000 active; AID 604;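 active means inhibition above the screen-wide mean inhibition plus 3 SD, cut at about 18% in these data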;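 further: plate controls were DMSO wells for no effect and Y-27632 control wells after no-enzyme background subtraction for full effect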
hDAT+cocaine = modulates human dopamine transporter uptake under cocaine; Q01959; LLC-PK1 hDAT cells, [14C]-dopamine uptake with cocaine IC80; actives deviate in either direction; B-score at 10 µM; 1.3% of 110,000 active; AID 449768;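 active means Z score or B-score, a plate-position-corrected score, falls beyond the plate's 99.7% confidence bounds, in either direction; inactive means both scores lie inside the 99.7% bounds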;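 further: scored against the spread of the other compound wells on the same plate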
PKA inh = blocks human protein kinase A activity; inhibition, % at 6 µM; P17612; AID 524; 0.1% of 65,000 active; PKA Kemptide phosphorylation, Kinase-Glo ATP luminescence;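 active means inhibition above the screen-wide mean inhibition plus 3 SD, cut at about 21% in these data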
D1 allo mod = allosteric modulators of human D1 dopamine receptor | P21728 | HEK293 D1, CRE-luciferase, dopamine EC30 potentiation; actives deviate in either direction | B-score at 10 µM | 5.9% of 58,000 active | AID 641;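 active means luminescence count or its row- and column-corrected plate score outside the 99.7% band of the plate's sample wells, on either side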
Target sequence (P21728 whole entry, looked up): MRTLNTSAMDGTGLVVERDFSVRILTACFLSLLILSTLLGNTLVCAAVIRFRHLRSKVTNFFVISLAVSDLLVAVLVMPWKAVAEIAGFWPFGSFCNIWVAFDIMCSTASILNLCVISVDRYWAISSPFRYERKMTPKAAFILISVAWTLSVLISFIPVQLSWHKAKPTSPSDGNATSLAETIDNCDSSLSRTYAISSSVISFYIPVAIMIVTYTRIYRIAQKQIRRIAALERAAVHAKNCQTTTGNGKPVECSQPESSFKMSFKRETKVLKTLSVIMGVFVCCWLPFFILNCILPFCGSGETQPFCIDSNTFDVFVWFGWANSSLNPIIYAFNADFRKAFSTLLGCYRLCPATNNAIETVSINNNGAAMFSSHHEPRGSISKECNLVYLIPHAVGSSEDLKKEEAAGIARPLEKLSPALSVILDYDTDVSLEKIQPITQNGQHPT
D1 PAM confirm = confirmation of human D1 dopamine receptor allosteric modulators. shares compounds with D1 allo mod. HEK293 D1 CRE-luciferase, dopamine EC30 potentiation; hits give high values. luminescence at 10 µM. 88% of 2,200 active;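 active means luminescence in either of two replicates above the same-plate mean plus 3 SD of the low-dose dopamine control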
D1 ag no DA = D1 (human) signaling in absence of dopamine; shares compounds with D1 allo mod; HEK293 D1 CRE-luciferase, luminescence, no dopamine; hits give high values; luminescence at 10 µM; 0.8% of 1,900 active; AID 646; in the data active means luminescence above about 3900
Isoprot counter = counter-screen for D1 modulators: isoproterenol response in HEK293 cells. shares compounds with D1 allo mod. HEK293 D1 CRE-luciferase, isoproterenol EC30 counter-screen. calls only at 10 µM. AID 647. 63% of 2,200 active;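 active means luminescence in either replicate above plate mean of wells with a partly effective reference agonist dose plus 3 SD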;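 further: isoproterenol raises cAMP through native beta-adrenoceptor Gs so signal bypasses D1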
Starred values were filed as active, the others as inactive; i = inactive; · = no result given; + = active, no number.

SMILES	ROCK2 blocker	hDAT+cocaine	PKA inh	D1 allo mod	D1 PAM confirm	D1 ag no DA	Isoprot counter
Cc1cccc(N(C)C(=O)c2cc3cc4ccc(C)cc4nc3o2)c1	2	-0.78	6	3.4	·	·	·
O=c1c2ccccc2ncn1Cc1nc2ccccc2s1	·	0.49	7	0.025	·	·	·
Cc1sc2ncnc(NCc3ccco3)c2c1C	4	·	9	-0.53	·	·	·
Clc1ccccc1Cn1nnc2c(N3CCCC3)ncnc21	5	0.64	4	3.8*	13096*	1612	i
CN(Cc1cccs1)C(=O)CSc1nnnn1C	·	-0.38	·	·	·	·	·
Brc1ccccc1C1=Nn2c(nnc2-c2ccccc2)SC1	-4	0.18	-14	12*	13500*	1464	+
CCCNC(=O)NC(C)C12CC3CC(CC(C3)C1)C2 (stereo not given)	·	-0.4	·	·	·	·	·
CCNc1nc(C)c2cc(Br)c(=O)n(CC)c2n1	4	-0.69	4	15*	24012*	1832	+
CC1CN(Cc2nc3c(c(=O)n(C)c(=O)n3C)n2Cc2ccc(Cl)cc2)CC(C)O1 (stereo not given)	4	·	6	0.74	·	·	·
C[C@@H](c1ncncc1F)[C@](O)(Cn1cncn1)c1ccc(F)cc1F	·	-0.091	·	·	·	·	·
CCOc1ccc(N(CC(=O)OC)S(=O)(=O)c2ccc(OC)c(OC)c2)cc1	0	1.3	10	3.6*	12916*	1768	+
CCOc1nc(C)ccc1-c1noc(-c2ccccn2)n1	-1	0.066	3	8*	16720*	1708	+
CCOC(=O)c1c(N)c(C#N)cn1-c1ccccc1	5	0.62	6	20*	19404*	1788	+
COc1ccc(Cl)cc1C(=O)CSc1nnnn1C1CCCC1	6	-0.59	2	2.8*	6668*	1592	i
Cn1nnnc1Sc1ncnc2scc(-c3ccc(F)cc3)c12	1	·	-3	12*	4984	1648	i
COc1ccc(C2(CNC(=O)/C=C\c3ccco3)CCCC2)cc1OC	·	-0.89	·	·	·	·	·
CCC(C)Sc1nc2c(cnn2-c2ccccc2)c(=O)[nH]1 (stereo not given)	5	-0.0018	1	12*	13072*	1680	+
COc1ccc(NC(=O)c2cccs2)cc1OC	-1	-0.13	2	8*	13868*	1416	+
Clc1ccc(Cn2ncc3c(N4CCCC4)ncnc32)cc1	7	0.44	4	4.7*	13228*	1420	+
CCOC(=O)c1sc(N)nc1-c1ccccc1	0	-0.11	4	12*	13660*	1536	+
N#Cc1c(-c2cccs2)cc(-c2cccnc2)nc1N	-2	-0.062	-4	18*	16780*	1536	+
O=C(c1cccc(F)c1)N1CCc2ccccc2C1	8	-0.71	4	4.6*	9556*	12280*	i
CCn1c(-c2ccsc2)nc2c1c(=O)[nH]c(=O)n2Cc1ccccc1	4	2.3	-2	6.3*	16576*	1684	+
COc1ccc(-c2nn(-c3ccccc3)cc2CO)cc1OC	5	0.52	4	6.7*	13160*	1752	+
COc1ccc(Cn2c(N)c(C#N)c3nc4ccccc4nc32)cc1OC	4	0.65	6	5.1*	11232*	1656	+
SMILES	ROCK2 blocker	hDAT+cocaine	PKA inh	D1 allo mod	D1 PAM confirm	D1 ag no DA	Isoprot counter
O=C(OCC#CCSc1nnc(-c2ccc(Br)cc2)o1)c1ccco1	1	0.89	5	4.8*	7080*	1620	i
CN(C)c1ccc(C2C3C(=O)NC(=O)C3ON2c2ccc(Cl)cc2)cc1 (stereo not given)	1	0.55	7	-0.24	·	·	·
C[C@H](NC(=O)c1nc[nH]c1C(=O)N1CCc2ccccc2C1)C(=O)OCc1ccccc1	·	1.1	·	·	·	·	·
Cn1c(C(=O)NC2CC2)cc2c(=O)n(C)c3ccccc3c21	2	0.36	2	0.25	·	·	·
Cc1oc2ccc(OCC(N)=O)cc2c1C(=O)OC(C)C	-1	-0.43	-3	4.6*	6628*	1556	i
C/C=C/Cn1c(SCCCc2ccccc2)nc2c1c(=O)[nH]c(=O)n2C	4	0.63	9	6.3*	8184*	1456	i
CCCCCC(=O)Nc1cc2[nH]c(=O)cc(COC)c2cc1C	·	-0.00069	·	·	·	·	·
Cc1cc(C)c(COCc2cc(/C=N/O)c(C)cc2C)cc1/C=N/O	·	0.59	·	·	·	·	·
COc1ccc(-c2oc3ccc(N4CCOCC4)cc3c2C#CC2(O)CCCCC2)cc1	·	-0.1	·	·	·	·	·
Cc1cccc(Cn2c(N(C)Cc3ccccc3)nc3c2c(=O)[nH]c(=O)n3C)c1	4	-0.97	6	8*	19408*	1708	+
Cc1c(S(=O)(=O)Nc2cccc(Cl)c2)c(=O)n(C)c(=O)n1C	4	1.2	2	2.7*	6100	1648	i
CCC(C)NC(=O)c1ccccc1NC(=O)COc1ccc(OC)cc1 (stereo not given)	·	0.4	·	·	·	·	·
O=C(NCc1ccco1)c1cccc2c1C(=O)N(C1CCCCC1)C2	-1	-0.11	-2	17*	21064*	1788	+
CCOC(=O)c1cnn2c(C(F)F)cc(C3CC3)nc12	8	-0.73	5	3.7*	14020*	1636	+
CCSc1c(-c2ccccc2)nc2c(C)cccc2c1C(=O)O	·	0.8	·	·	·	·	·
CCn1c2ccccc2c2cc(Nc3cc(C)nc4ncnn34)ccc21	6	0.52	5	7.5*	11088*	1852	+
COc1cccc(OC)c1OCC(O)CN1CCN(c2ccccc2)CC1 (stereo not given)	1	-0.61	2	-2.9	·	·	·
Cc1ccc(OCc2nc(-c3ccccn3)no2)cc1	·	0.18	·	·	·	·	·
CC(C)=CCc1c(O)c(CC=C(C)C)c2c(c1O)-c1cc(O)c(O)cc1CC2	·	2.3	·	·	·	·	·
CCOC(=O)c1cnc(-n2nc(C)cc2C)nc1NCc1ccccc1	-5	0.96	0	3.1	·	·	·
CCOC(=O)c1c(NC(=O)c2cccs2)sc(C)c1CC	4	0.23	-2	3.8*	10804*	1624	i
C/C(Cl)=C/Cn1c(=O)c2c(nc(Br)n2Cc2ccccc2)n(C)c1=O	2	-0.11	6	4.8*	11400*	1484	+
CC(c1ccccc1)N1C(=O)CC(Sc2ncccc2C(=O)O)C1=O (stereo not given)	-1	-0.43	4	-0.36	·	·	·
